# Reference: the supplement of paper PMC6555819
# How the values were obtained:
# Assay in all cases: PBM binding z-score (relative to random genomic background probes); higher = stronger binding; sequences stand for … in GC…GCGATTGACAGCGTAGAATGAAGG
# [1] = system: PPARg:RXRa DBDmut IVT, anti-RXR (DBD mutation: RXRa K156A/R161A, NR concentration 270 nM, RXRa partner concentration 90 nM)
# Summary of the method: (§1)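 Antibodies against each partner of ligand-free nuclear receptor dimers (one per run) detected binding on custom Agilent 4×180K protein-binding microarrays after 1 h incubation. The double-stranded probes had 34-nt variable regions carrying direct-repeat seeds, single-nucleotide variants, half-site ablations and random human genomic background sequences. Binding z-scores, from regression-normalized fluorescence, use the random background probes as reference.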
# [2] = system: PPARg:RXRa IVT, anti-PPARg (NR concentration 270 nM, RXRa partner concentration 90 nM)
# Summary of the method: as §1
# [3] = system: PPARg DBDmut:RXRa IVT, anti-PPARg (DBD mutation: PPARg1 K132A/R137A, NR concentration 270 nM, RXRa partner concentration 90 nM)
# Summary of the method: as §1
# [4] = system: PPARg DBDmut IVT, anti-PPARg (DBD mutation: PPARg1 K132A/R137A, NR concentration 270 nM)
# Summary of the method: as §1
# [5] = system: PPARg homodimer (NR concentration 180 nM)
# Summary of the method: as §1
# [6] = system: PXR:RXRa (NR concentration 270 nM, RXRa partner concentration 90 nM)
# Summary of the method: as §1
# [7] = system: PXR homodimer (NR concentration 270 nM)
# Summary of the method: as §1
# [8] = system: RARa:RXR (NR concentration 270 nM, RXRa partner concentration 90 nM)
# Summary of the method: as §1
# [9] = system: RARa homodimer (NR concentration 270 nM)
# Summary of the method: as §1
# [10] = system: RARb:RXRa (NR concentration 270 nM, RXRa partner concentration 90 nM)
# Summary of the method: as §1
# [11] = system: RARb homodimer (NR concentration 270 nM)
# Summary of the method: as §1
# [12] = system: RARg:RXRa (NR concentration 270 nM, RXRa partner concentration 90 nM)
# Summary of the method: as §1
# [13] = system: RARg homodimer (NR concentration 270 nM)
# Summary of the method: as §1
# [14] = system: RXRa DBDmut IVT, anti-RXR (DBD mutation: RXRa K156A/R161A, NR concentration 90 nM)
# Summary of the method: as §1
# [15] = system: RXRa homodimer (NR concentration 180 nM)
# Summary of the method: as §1
# [16] = system: THRa:RXRa (NR concentration 90 nM, RXRa partner concentration 90 nM)
# Summary of the method: as §1
# [17] = system: THRa homodimer (NR concentration 90 nM)
# Summary of the method: as §1
# [18] = system: VDR:RXRa (NR concentration 270 nM, RXRa partner concentration 90 nM)
# Summary of the method: as §1
# [19] = system: VDR homodimer (NR concentration 270 nM)
# Summary of the method: as §1
Sequence,PBM binding z-score [1],PBM binding z-score [2],PBM binding z-score [3],PBM binding z-score [4],PBM binding z-score [5],PBM binding z-score [6],PBM binding z-score [7],PBM binding z-score [8],PBM binding z-score [9],PBM binding z-score [10],PBM binding z-score [11],PBM binding z-score [12],PBM binding z-score [13],PBM binding z-score [14],PBM binding z-score [15],PBM binding z-score [16],PBM binding z-score [17],PBM binding z-score [18],PBM binding z-score [19]
GATACAGGATCAGCTAGAGGCCAGAGTATGGAAA,-1.08,-0.432,-0.311,-0.748,-0.609,-0.395,-0.577,-0.16,-0.552,0.184,-0.0727,1.16,0.363,-0.823,0.154,-0.0869,-1,-0.569,-0.773
CCTACTGGGCCAAAGGTCATGGATTCCAATGCTC,5.34,6.68,-0.19,-0.578,2.93,5.44,0.496,6.58,0.489,4.92,4.97,6.18,5.26,0.383,6.66,3.73,1.02,4.85,1.54
ATCTCTAGGTAAAAGTTCAGAGAATCCCGAGGAT,2.03,3.83,1.22,1.3,1.38,1.99,1.55,1.76,1.49,2.5,2.16,2.02,1.97,0.853,1.87,1.24,-0.00417,1.43,1.91
TAGCCGAGGTCATGCGGGCCAGTATAGTGTCGGC,1.88,4.29,1.82,0.598,2.81,5.79,2.14,6.18,0.453,5.17,4.39,6.21,5.83,3.81,6.86,4.36,2.99,5.82,4.62
CGTCCAAGGTCAAGGTCAGTCAAAGAGACTCGAA,4.13,4.78,1.48,-0.095,4.54,4.99,1.7,5.42,2.49,5.83,5.15,6.95,7.59,4.09,6.7,4.16,3.61,4.84,3.55
CAAACTAGGTCAAGAGGCCAAAGTCCGCTTCCCG,8.03,8.06,1.13,0.602,1.8,1.56,0.34,2.68,0.79,3.93,3.79,4.65,4.83,1.85,2.98,2.75,0.986,2.16,1.03
CCTTACGGGACAAGGTTATAGCACGGGTGGTACG,-0.648,0.0765,-0.507,-0.996,0.819,0.699,0.148,1.01,0.441,0.996,1.07,1.07,0.894,-0.464,1.35,1.08,0.341,0.416,0.555
GCTTACGGGTCAAAGTTTATAGCATGAATAGAAT,4.19,5.17,1.43,1.62,2.34,4.83,1.1,6.42,0.895,4.06,2.72,5.32,4.39,3.19,7.06,2.9,-0.354,4.3,2.25
ACAGACAGGTGAGTGTAGGTAACTCAGCTGGACG,0.831,1.24,-0.529,-0.0544,0.128,-0.121,0.0184,0.216,0.676,0.392,-0.178,0.259,0.401,-0.328,0.232,1.33,-0.572,-0.371,-0.361
CGTCCAAGTTCAATGCTAGGTCAGTGAAAGCATT,0.331,0.878,0.0119,0.59,2.95,4.21,4.73,3.6,1.33,3.79,3.86,5.74,4.36,4.53,2.5,3.53,1.21,4.26,4.43
TCATTTAGGTAATACAGGTGAAAGTCGGCATCTA,3.53,3.29,1.53,1.6,1.72,1.06,0.701,1.43,2.03,1.07,0.788,0.841,0.652,1.96,1.33,1.58,1,1.18,0.57
TCTTGTAGATCAAGCAGGTTATGAAAGCCTGAGT,1.29,0.311,0.244,0.263,-0.854,0.4,0.201,0.334,-0.519,0.176,-0.0622,0.0667,-0.307,0.366,0.465,0.302,-0.815,0.521,-0.186
GCTAGTTGGTCAGTAAAAGGTCACTCACCGGTCG,1.28,2.47,-0.335,0.0493,3.31,4.53,0.779,5.19,1.56,4.12,5.26,5.05,4.43,0.781,4.21,3.31,1.47,3.51,1.36
CCTGCTAGGTCAATGGTCGGCTAAAGCAGCTCGC,4.15,4,-0.289,-0.553,1.3,0.918,-0.868,1.47,0.0604,3.73,2.9,3.87,4.16,1.74,1.88,2.42,0.749,1.07,0.149
CAAACTAGGGCAAAGGTCAAAGTCGAGCCAACCA,7.98,8.53,3.73,2.63,4.12,5.98,1.29,7.53,1.54,5.15,4.68,7.57,6.04,2.02,8.18,3.87,0.591,5.41,2.25
TCTCGGAGGACACGAAGGTCAGAGCATTCCAGAG,1.39,1.39,-0.898,-1.01,0.93,1.74,0.89,1.61,0.282,3.07,3.61,3.22,4.02,0.583,1.97,2.87,0.91,2.31,1.04
TCGAGTAGGTTCGGGGCATTCAGAATGGCGTCGA,0.529,-0.193,-0.804,-0.918,-0.546,-0.101,-0.4,-0.0228,-1.08,0.221,-0.0297,-0.387,-0.609,0.913,-0.159,0.428,-0.274,0.124,1.09
CCGACTGGGGCAAGGTTACCACAACGCACAGCCA,3.33,3.56,0.0122,-0.719,-0.214,0.24,-0.209,0.76,0.366,1.61,1.53,1.13,1.45,-0.491,1.12,1.31,0.612,0.188,-0.211
CCGAGTAGGTTATGGGGCATTAAGGCAACGGTGA,3.03,3.54,-0.853,-0.637,1.15,-0.0362,-0.296,0.648,0.0185,0.818,1.08,0.561,0.543,-0.314,0.65,0.981,0.598,0.259,0.0646
TCATATAAGTAATACAGGTGAAAGTCGGCATCTA,3.37,1.87,0.985,0.83,1.07,0.888,0.782,1.1,1.95,0.567,0.481,0.675,0.621,2.03,1.42,0.662,0.191,1.16,0.605
CCTACTGGGCCACGCAAGGTCATTGATTCAGTGA,5.58,5.36,0.0336,0.776,2.02,4.51,1.84,3.48,0.546,2.81,3.66,3.09,2.61,0.396,2.62,4.54,2.64,3.62,2.93
TCTGCTACGTCAGTTGGTCAGCTAACGAGCTGCC,0.19,-0.135,0.134,0.236,-2.23,-0.876,-1.18,-0.819,-1.96,-0.0758,-0.763,-0.688,-0.884,0.0505,-0.761,-1.71,-0.995,-0.996,-1.44
GCTATTAGTAGAAAGGGCAACCGAATGATTCTCG,0.164,0.803,0.319,0.449,1.28,0.256,-0.0739,0.703,1.09,1.96,1.83,0.904,1.32,0.538,0.634,0.234,-0.401,0.11,-0.301
CAAACTAGGTCAAGGTCAAAGTGGGTTTGTGCCA,8.63,8.56,2.16,1.39,3.95,5.56,2.52,5.18,1.68,5.14,5.23,5.95,6.67,3.05,5.78,4.34,3.93,5.74,5.14
TCTCGGAGGACACGAACGTCAGAGCTTTCCAGAG,0.985,-0.0503,-0.617,-1.23,-1.43,-0.256,-0.522,-0.0977,-1.21,1.35,0.309,0.302,0.872,0.441,0.094,1.25,0.208,-0.0912,-0.356
CGTCAAAGTTCAACTAAGGTAGCGTAAAGCACGC,0.387,1.51,-0.0827,0.743,3.4,5.03,4.13,3.8,2.16,5.15,4.16,5.74,6.39,4.42,4.96,5.06,0.699,4.35,4.01
GCTATTAGTCGAAAGGGCAACCGAATGATTCTCG,0.549,0.458,0.65,0.0546,0.852,0.446,-0.0421,0.942,0.125,2.07,2.08,1.09,1.5,0.643,0.86,0.548,-0.36,0.247,0.289
TCCTGTAGATCAACAGGAGGTTAAGAAAGATCGA,0.771,0.245,-0.0559,0.308,0.0427,0.654,-0.17,1.02,-0.715,0.535,0.374,0.894,0.158,-0.0672,0.88,0.931,-0.958,0.266,-0.104
TCATATAGGTAAAGGTGAAAGCCGAACGATATGA,3.94,4.09,1.05,1.68,1.25,0.502,-0.307,1.44,-0.251,1.83,1.16,1.44,1.18,0.508,1.93,1.47,-0.707,0.743,-0.196
CCGACTGGGGCAGATAGGTTACCATACCATCCGG,1.48,1.4,-1.44,-0.883,0.00162,-0.407,-0.499,0.117,-0.193,0.804,0.817,0.424,0.518,-0.658,0.262,-0.181,-0.391,-0.389,-0.573
